# Data taken from PubChem BioAssay (NCI).
# About 83,000 compounds went through this panel and 20% of them were active in at least one assay; those are over-represented in the sample as a whole.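 Results are percent growth after 48 hours of single-concentration exposure. 100 means growth as in untreated cells, lower positive values show inhibition; negative values down to -100 show cell death.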 Activity calls are given as the source filed them. The calls were made as follows: active = growth percent below 10; inactive = the rest.
# Tested on: NCI-H522 lung
# Assay: NCI-60 one-dose screen, 48 h (100 = growth as untreated, 0 = no growth, -100 = all killed)
# Settings: 10 µM unless noted
row,Compound,growth
1,O=[N+]([O-])c1cccc2cc(S(=O)(=O)O)ccc12,83.8% (inactive)
2,COc1ccc(SC2c3ccc(O)cc3Oc3nc(N)c(C#N)c(N)c32)cc1 (stereo not drawn),86.3% (inactive)
3,Nc1nccc2c1ccn2-c1cccc(NC(=O)c2ccc(N3CCOCC3)c(C(F)(F)F)c2)c1,-43% (active)
4,COc1ccc(OC)c(NCC(=O)n2nc(/C=C\c3ccc(O)c(OC)c3)cc2/C=C\c2ccc(O)c(OC)c2)c1,-19.3% (active)
5,O=C(Nc1ccc(-n2cc(-c3ccncc3)c(-c3ccc(O)c(Cl)c3)n2)cc1)c1cc(C(F)(F)F)cc(C(F)(F)F)c1,62.8% (inactive)
6,CC(C)(C)OC(=O)N1CCN(CCn2cc(C(F)(F)F)c3c(Cl)ncnc32)CC1,-2.6% (active)
7,COc1cc([C@@H]2c3cc4c(cc3C(OC3O[C@@H]5COC(C)O[C@H]5[C@H](O)[C@H]3O)C3COC(=O)[C@@H]32)OCO4)cc(OC)c1O (stereo partly drawn),24.3% (inactive)
8,CNCCCOc1c(Br)cc(CCNC(=O)/C(Cc2cc(Br)c(OC)c(Br)c2)=N/O)cc1Br,-64% (active)
9,CCCCCCCCN(CCCCCCCC)CC(O)c1cc(-c2ccccc2)nc2ccc(OC)cc12 (stereo not drawn),77.5% (inactive)
10,CC(C)(C)NC(C1=CC(C)(C)c2ccccc2C1=O)c1ccccc1 (stereo not drawn),-81.5% (active)
11,CCOC(=O)C1CSC(C)(C(=O)OCC)N1 (stereo not drawn),76.7% (inactive)
12,COc1ccc(-c2coc3c(CO)c(O)ccc3c2=O)cc1,67.2% (inactive)
13,O=C(Cn1c2ccccc2c2ccncc21)N/N=C/c1c[nH]c2ccccc12,58.8% (inactive)
